Experimental data as given in PubChem BioAssay (Tox21).
Values without a mark were called inactive. Records with an inconclusive call do not appear. A call without a number means that no potency is given here. Active and inactive are the calls of the source. Unless noted, calls follow the shape of the full dose curve.

Assays:
[1] = Nuclear factor erythroid 2-related factor 2/antioxidant responsive element (Nrf2/ARE) small molecule agonists: qHTS cell viability counter screen in human keratinocytes (AID 1919968; active = well fitted curve in the direction sought with a large enough effect in the repeat runs; an effect the other way counts as inactive or inconclusive; also: nearly all actives have a fitted effect of over 55% in size)
Outline: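 Fluorescence read-out from CellTiter-Fluor after 1 h at 37 C. Wells held HaCaT-derived ARE-luciferase reporter cells (1,500/well) treated 23 h with DMSO-dissolved compounds. Run in the same wells as the luciferase agonist read.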

[2] = Nuclear factor erythroid 2-related factor 2/antioxidant responsive element (Nrf2/ARE) small molecule agonists: luciferase reporter gene qHTS assay in human keratinocytes (AID 1919969); also: nearly all actives have a fitted effect of over 35% in size; also: potency is read from the fitted curve at half-maximal effect
[3] = molecular target: Gonadotropin-releasing hormone receptor (Homo sapiens) (UniProt P30968); assay: Human gonadotropin-releasing hormone receptor (GnRHR) small molecule agonists, calcium flux assay in GnRHR-HEK293 cells (AID 1920063); also: nearly all actives have a fitted effect of over 35% in size
Sequence of Gonadotropin-releasing hormone receptor (Homo sapiens) (P30968 whole entry, looked up): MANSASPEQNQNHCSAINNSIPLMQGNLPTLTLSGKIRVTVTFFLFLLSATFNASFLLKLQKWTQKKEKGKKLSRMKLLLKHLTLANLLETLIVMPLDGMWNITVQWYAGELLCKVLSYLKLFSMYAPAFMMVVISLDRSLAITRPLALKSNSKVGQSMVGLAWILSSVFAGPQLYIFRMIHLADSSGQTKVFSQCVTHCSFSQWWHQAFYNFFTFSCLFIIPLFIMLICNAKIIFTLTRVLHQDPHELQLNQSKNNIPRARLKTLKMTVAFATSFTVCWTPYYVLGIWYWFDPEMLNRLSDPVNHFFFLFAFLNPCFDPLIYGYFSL
Outline: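 Calcium-dye fluorescence, Ex/Em=480/540, recorded every 1 sec over 3 min after compound addition to GnRHR-HEK293 cells. Cells had been seeded 18 hours earlier and dye-loaded for 1 hour at 37 C. Fifteen concentrations, triplicates.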

[4] = molecular target: KiSS-1 receptor (Homo sapiens) (UniProt Q969F8); assay: Human kisspeptin (KISS1R) small molecule agonists, calcium flux assay in KISS1R-HEK293 cells (AID 1920064; active = well fitted curve in the direction sought with a large enough effect in the repeat runs; an effect the other way counts as inactive or inconclusive)
Sequence of KiSS-1 receptor (Homo sapiens) (Q969F8 whole entry, looked up): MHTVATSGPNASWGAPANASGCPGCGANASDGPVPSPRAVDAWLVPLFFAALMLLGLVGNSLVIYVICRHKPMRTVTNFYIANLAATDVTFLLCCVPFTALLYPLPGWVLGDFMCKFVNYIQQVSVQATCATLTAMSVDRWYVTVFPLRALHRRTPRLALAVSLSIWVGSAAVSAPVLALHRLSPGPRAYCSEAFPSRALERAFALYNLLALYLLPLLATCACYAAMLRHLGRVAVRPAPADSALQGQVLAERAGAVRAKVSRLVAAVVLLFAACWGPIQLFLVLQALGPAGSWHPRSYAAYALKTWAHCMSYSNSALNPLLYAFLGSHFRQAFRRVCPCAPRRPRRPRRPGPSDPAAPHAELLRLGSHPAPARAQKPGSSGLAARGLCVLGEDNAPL
Outline: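 Calcium flux read-out: kinetic fluorescence at Ex/Em=480/540, 1 s intervals over 3 min, after pin-tool compound addition to dye-loaded KISS1R-HEK293 cells. Fifteen concentrations, triplicates.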

[5] = G protein-coupled receptor (GPCR) small molecule agonists, calcium flux assay: HEK293 wild type cell line counter screen (AID 1920065)
Outline: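 Agonist mode; 18 h seeding at 37 C, 1 h dye load at 37 C; compounds pinned from DMSO, ATP as positive control; kinetic fluorescence 480/540 nm, 3 min, 1 s reads; 15 concentrations, triplicate.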

[6] = p53 small molecule agonists, cell-based qHTS assay with human liver microsomes (AID 1963577);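 also: p53 response element beta-lactamase reporter cells with liver microsomes plus NADPH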
Outline: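 With metabolic activation: human liver microsomes (0.5 mg/mL final) plus NADPH (0.5 mg/mL final) added alongside compounds to p53RE-bla cells; 16 h 37 C exposure; beta-lactamase read by LiveBLAzer fluorescence.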

[7] = p53 small molecule agonists, cell-based qHTS assay with rat liver microsomes (AID 1963578)
Outline: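 Metabolic activation by rat liver microsomes and NADPH, each 0.5 mg/mL final, added right after compounds to p53RE-bla reporter cells (4,000/well, plated 5 h earlier). 16 h at 37 C, then LiveBLAzer substrate for 2 h at room temperature in the dark; fluorescence read-out.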

[8] = p53 small molecule agonists, cell-based qHTS assay with human liver microsomes: qHTS cell viability counter screen (AID 1963579); also: nearly all actives have a fitted effect of over 45% in size
Outline: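 Metabolic activation used human liver microsomes and NADPH, both 0.5 mg/mL final, over 16 hours at 37 C on p53RE-bla cells (4,000/well). Cytotoxicity measured by CellTiter-Glo luminescence, 30 min at room temperature.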

[9] = p53 small molecule agonists, cell-based qHTS assay with rat liver microsomes: qHTS cell viability counter screen (AID 1963580); also: nearly all actives have a fitted effect of over 45% in size
Outline: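 Rat liver microsome (0.5 mg/mL final) and NADPH (0.5 mg/mL final) co-incubation with compounds for 16 h at 37 C on HCT-116 p53RE-bla cells; cytotoxicity taken from intracellular ATP luminescence.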

[10] = p53 small molecule agonists, cell-based qHTS assay: qHTS cell viability counter screen (AID 1963581); also: nearly all actives have a fitted effect of over 45% in size
Outline: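 Cytotoxicity read-out: ATP-based luminescence (CellTiter-Glo, 30 min RT) measured in the same wells as the p53 reporter assay, HCT-116 p53RE-bla cells, 16 h compound exposure at 37 C.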

[11] = p53 small molecule agonists, cell-based qHTS assay (AID 1963582; active = well fitted activation curve with a large enough effect in the signal ratio in the repeat runs, not every such curve was filed as active; the % refers to the signal ratio)
Outline: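 Fluorescence intensity read-out of a beta-lactamase reporter under a p53 response element. Cells were exposed to DMSO-dissolved compounds for 16 h at 37 C, then developed with FRET substrate for 2 h at RT.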

[12] = molecular target: 5-hydroxytryptamine receptor 2A (Homo sapiens) (UniProt P28223); assay: 5-hydroxytryptamine receptor 2A (HTR2A) small molecule antagonists, cell-based qHTS assay (AID 1963586); also: nearly all actives have a fitted effect of over 45% in size
Sequence of 5-hydroxytryptamine receptor 2A (Homo sapiens) (P28223 whole entry, looked up): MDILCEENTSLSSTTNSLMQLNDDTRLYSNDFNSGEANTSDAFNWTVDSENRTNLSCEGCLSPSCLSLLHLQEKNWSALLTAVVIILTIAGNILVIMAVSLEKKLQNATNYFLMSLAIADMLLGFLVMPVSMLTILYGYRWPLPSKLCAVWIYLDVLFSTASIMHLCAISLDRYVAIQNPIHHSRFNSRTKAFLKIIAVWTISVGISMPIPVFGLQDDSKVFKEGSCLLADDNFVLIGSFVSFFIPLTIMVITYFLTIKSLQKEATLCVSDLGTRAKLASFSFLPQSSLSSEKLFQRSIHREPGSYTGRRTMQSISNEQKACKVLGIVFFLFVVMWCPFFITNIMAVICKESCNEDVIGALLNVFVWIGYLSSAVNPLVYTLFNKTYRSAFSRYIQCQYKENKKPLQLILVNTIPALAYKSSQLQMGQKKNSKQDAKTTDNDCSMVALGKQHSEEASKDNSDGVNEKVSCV
Outline: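 CHO cells stably expressing human HTR2A were plated for 18 h at 37 C, then loaded with calcium dye for 1 h. Compounds were preincubated 5 min at room temperature before DOI (4 nM solution) was added. Kinetic fluorescence was read for 3 min.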

[13] = molecular target: 5-hydroxytryptamine receptor 2A (Homo sapiens) (UniProt P28223); assay: 5-hydroxytryptamine receptor 2A (HTR2A) small molecule agonists, cell-based qHTS assay (AID 1963587); also: nearly all actives have a fitted effect of over 30% in size
Outline: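 Kinetic calcium-flux fluorescence (2 min, 1 sec intervals) after compound addition in agonist mode. HTR2A-CHO cells were cultured 18 h, then dye-loaded 1 h at 37 C.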

[14] = molecular target: Muscarinic acetylcholine receptor M1 (Homo sapiens) (UniProt P11229); assay: Cholinergic receptor muscarinic 1 (CHRM1) small molecule antagonists, cell-based qHTS assay (AID 1963588); also: nearly all actives have a fitted effect of over 40% in size
Sequence of Muscarinic acetylcholine receptor M1 (Homo sapiens) (P11229 whole entry, looked up): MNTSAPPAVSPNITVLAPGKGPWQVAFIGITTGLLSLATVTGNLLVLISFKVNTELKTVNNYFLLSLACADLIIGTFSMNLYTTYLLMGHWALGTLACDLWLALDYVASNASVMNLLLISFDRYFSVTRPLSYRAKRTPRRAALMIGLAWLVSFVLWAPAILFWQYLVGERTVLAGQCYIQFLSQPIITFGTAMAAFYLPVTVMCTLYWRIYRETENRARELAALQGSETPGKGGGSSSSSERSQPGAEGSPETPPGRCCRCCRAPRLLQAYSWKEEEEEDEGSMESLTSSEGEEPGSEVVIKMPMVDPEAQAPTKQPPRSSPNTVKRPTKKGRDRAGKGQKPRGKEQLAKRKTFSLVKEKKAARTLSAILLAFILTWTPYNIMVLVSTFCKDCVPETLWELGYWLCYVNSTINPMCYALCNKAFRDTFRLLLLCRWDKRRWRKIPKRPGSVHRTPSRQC
Outline: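 Compounds were tested at 15 concentrations in three independent runs. Dye-loaded CHRM1-CHO cells were exposed 5 min at room temperature before stimulation by acetylcholine added at 50nM. Intracellular calcium was read kinetically on FDSS for 3 min.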

[15] = molecular target: Muscarinic acetylcholine receptor M1 (Homo sapiens) (UniProt P11229); assay: Cholinergic receptor muscarinic 1 (CHRM1) small molecule agonists, cell-based qHTS assay (AID 1963589); also: nearly all actives have a fitted effect of over 35% in size
Outline: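 Calcium flux read-out: kinetic fluorescence at 1 sec intervals after pin-tool compound addition to dye-loaded CHRM1-CHO cells (human M1). Agonist mode; 15 concentrations tested in triplicate independent runs.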

[16] = cAMP Responsive Elements (CRE) small molecule agonists, cell-based qHTS assay (AID 1963590)
Outline: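 Beta-lactamase reporter readout: LiveBLAzer B/G FRET substrate, 2 h at room temperature, added after 3 h compound treatment of CRE-bla HEK 293T cells at 37 C/5% CO2.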

[17] = molecular target: Beta-2 adrenergic receptor (Homo sapiens) (UniProt P07550); assay: Adrenergic beta2 receptor (ADRB2) small molecule antagonists, cell-based qHTS assay (AID 1963592); also: nearly all actives have a fitted effect of over 50% in size; also: potency is read from the fitted curve at half-maximal effect
Sequence of Beta-2 adrenergic receptor (Homo sapiens) (P07550 whole entry, looked up): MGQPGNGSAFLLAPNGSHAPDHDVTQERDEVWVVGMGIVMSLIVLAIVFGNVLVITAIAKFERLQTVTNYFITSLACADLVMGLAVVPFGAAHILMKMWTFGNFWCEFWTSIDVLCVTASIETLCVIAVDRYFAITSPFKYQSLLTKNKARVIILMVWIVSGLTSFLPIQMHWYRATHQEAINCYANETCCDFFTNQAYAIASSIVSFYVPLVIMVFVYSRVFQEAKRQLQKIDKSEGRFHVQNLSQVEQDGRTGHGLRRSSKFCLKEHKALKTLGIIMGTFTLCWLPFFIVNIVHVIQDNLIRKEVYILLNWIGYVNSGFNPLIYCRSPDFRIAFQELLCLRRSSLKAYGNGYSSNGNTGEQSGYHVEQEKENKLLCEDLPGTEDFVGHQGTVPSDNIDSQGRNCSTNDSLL
Outline: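 Assay format: CHO-ADRB2 cells, 18-20hr seeding at 37C/5% CO2, then compound plus 1nM isoproterenol agonist mix for 0.5hr RT. Homogeneous time-resolved fluorescence cAMP detection after 1hr, expressed as 665/615 nm ratio.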

[18] = molecular target: D(2) dopamine receptor (Homo sapiens) (UniProt P14416); assay: Dopamine D2 receptor (DRD2) small molecule agonists, cell-based qHTS assay (AID 1963594); also: nearly all actives have a fitted effect of over 35% in size
Sequence of D(2) dopamine receptor (Homo sapiens) (P14416 whole entry, looked up): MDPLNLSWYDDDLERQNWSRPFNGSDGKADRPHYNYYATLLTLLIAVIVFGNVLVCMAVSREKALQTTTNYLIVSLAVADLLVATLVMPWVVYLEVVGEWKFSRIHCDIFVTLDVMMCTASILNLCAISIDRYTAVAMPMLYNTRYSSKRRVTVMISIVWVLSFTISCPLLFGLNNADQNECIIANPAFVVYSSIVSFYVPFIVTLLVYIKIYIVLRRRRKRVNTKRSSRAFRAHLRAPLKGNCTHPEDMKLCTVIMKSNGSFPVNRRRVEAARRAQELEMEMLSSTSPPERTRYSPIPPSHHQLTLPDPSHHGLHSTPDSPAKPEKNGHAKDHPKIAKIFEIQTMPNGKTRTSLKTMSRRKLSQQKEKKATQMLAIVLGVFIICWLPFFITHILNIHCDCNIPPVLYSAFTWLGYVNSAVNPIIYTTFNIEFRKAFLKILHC
Outline: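 cAMP accumulation in DRD2-HEK293 cells measured by HTRF after 1 h detection; compounds added 10 min before NKH477 (200nM […]) forskolin-analogue stimulation, 30 min at room temperature, with Ro20-1724 present at 0.1 mM final.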

[19] = cAMP Responsive Elements (CRE) small molecule antagonists, cell-based qHTS assay (AID 1963591; active = well fitted inhibition curve with a large enough effect in the signal ratio in the repeat runs, not every such curve was filed as active; the % refers to the signal ratio)
Outline: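 HEK293T CRE-bla; 18 h preincubation; compound pin-transfer; NKH477 0.25 uM final, 3 h, 37 C; LiveBLAzer FRET substrate 2 h RT.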

[20] = molecular target: D(2) dopamine receptor (Homo sapiens) (UniProt P14416); assay: Dopamine D2 receptor (DRD2) small molecule antagonists, cell-based qHTS assay (AID 1963595; active = well fitted inhibition curve with a large enough effect in the signal ratio in the repeat runs, with a control signal flat; the % refers to the signal ratio)
Outline: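 HEK293 cells stably expressing DRD2 were preincubated with 0.1 mM Ro20-1724, then with compound for 10 min at room temperature. Cells were stimulated with 200 nM NKH477 plus 12 nM quinpirole for 30 min, and cAMP was read by HTRF.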

Row | SMILES | Potency [1] | Potency [2] | Potency [3] | outcome [4] | outcome [5] | Potency [6] | Potency [7] | Potency [8] | Potency [9] | Potency [10] | Potency [11] | Potency [12] | Potency [13] | Potency [14] | Potency [15] | Potency [16] | Potency [17] | Potency [18] | Potency [19] | Potency [20]
1 | COc1cc2c(cc1OC)C(=O)C(CC1CCN(Cc3ccccc3)CC1)C2 (stereo not drawn) | inactive | inactive | inactive | inactive | inactive | inactive | inactive | inactive | inactive | inactive | inactive | inactive | inactive | inactive | inactive | inactive | 18.8 µM (active) | inactive |  | 
2 | CC(C)(C)C(=O)/C=C/c1ccc(Cl)cc1 | inactive | 54.5 µM (active) | inactive | inactive | inactive | inactive | inactive | inactive | inactive | inactive | inactive | inactive | inactive | inactive | inactive |  | inactive | inactive | inactive | 
3 | CCNC(=O)C1CC(C)CCC1C(C)C (stereo not drawn) | inactive | inactive | inactive | inactive | inactive | inactive | inactive | inactive | inactive | inactive | inactive | inactive | inactive | inactive | inactive | inactive | inactive | inactive |  | inactive
4 | CC1=C(C)C(=O)C(C(CCCCCC(=O)O)c2ccccc2)=C(C)C1=O (stereo not drawn) | inactive | inactive | inactive | inactive | inactive | inactive | inactive | inactive | inactive | inactive | inactive | inactive | inactive | inactive | inactive | inactive | inactive | inactive |  | inactive
5 | Cc1cc(=O)[nH]c(=O)[nH]1 | inactive | inactive | inactive | inactive | inactive | inactive | inactive | inactive | inactive | inactive | inactive | inactive | inactive | inactive | inactive | inactive |  | inactive |  | 
6 | C=CCn1c(=O)n(CC=C)c(=O)n(CC=C)c1=O | inactive | inactive | inactive | inactive | inactive | inactive | inactive | inactive | inactive | inactive | inactive | inactive | inactive | inactive | inactive | inactive |  | inactive |  | inactive
7 | O=C(c1ccccc1)c1cccc(O)c1 | inactive | inactive | inactive | inactive | inactive | inactive | inactive | inactive | inactive | inactive | inactive | inactive | inactive | inactive | inactive | inactive | inactive | inactive |  | inactive
